Only some compounds are listed: those with a hit (about 5.4% of all), similar ones and a draw of the others.
Six1-Eya2_blk: qHTS Assay for Inhibitors of the Six1/Eya2 Interaction; Homeobox protein SIX1 (Homo sapiens) + Protein phosphatase EYA2 (Homo sapiens), …; AlphaScreen GST-Six1/His-Eya2 binding, biochemical; active compounds read low; activity change, % (no concentration beside the values); hit rate 0.56% among 360,000; AID 651725, 2012; in the data active = activity change below about -65%; inconclusive = mostly about -30% to -63%; also: % is scaled to controls: 0 for no effect and ±100 for the full control effect
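Compounds are tested against tagged Six1 and Eya2 proteins bridged by glutathione donor and nickel acceptor beads; after a one-hour incubation at 37 °C without light, AlphaScreen emission is recorded.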
VP16_counter: VP16 counterscreen qHTS for inhibitors of ROR gamma transcriptional activity. Drosophila S2 Gal4-VP16 UAS-luciferase, luminescence, 20 h. Potency, µM (top dose mostly 53.6 µM), without a hit: at the top dose activity, negative = inhibition, hits mostly inhibitors. hit rate 3.5% among 310,000. AID 2546, 2010;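 also: Gal4-VP16 expression switched on by copper sulfate through the metallothionein promoter; potency is read from the fitted curve at half-maximal effect; % is scaled to controls: 0 for no effect and ±100 for the full control effect; nearly all actives have a fitted effect of over 50% in size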
CtBP-E1A_inh: qHTS Assay for Inhibitors of the CtBP/E1A Interaction. activity change, % (concentration not given with the values). AlphaScreen GST-E1A/His-CtBP binding, 1536-well; active compounds read low. hit rate 0.49% among 340,000; in the data active = activity change below about -65%; inconclusive = mostly about -30% to -63%; also: % is scaled to controls: 0 for no effect and ±100 for the full control effect
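Steps: dispense buffer (Tris pH 8.0, NaCl 300 mM, TCEP 1 mM, BSA, Tween 20); add 5X protein mix (GST-E1A, His-CtBP, 125 nM each); pin 23 nL compound; 2 h at 37 °C, dark; add 5X beads (50 ug/mL); 1 h; read.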
RORgamma_inh: qHTS for inhibitors of ROR gamma transcriptional activity; AID 2551, 2010; hit rate 5.4% among 310,000; Potency, µM (doses to about 53.6 µM), for inactives: top-dose activity change, negative = inhibition, usual class: inhibitors; Drosophila S2 Gal4-RORgamma UAS-luciferase reporter, 20 h; also: potency is read from the fitted curve at half-maximal effect; % is scaled to controls: 0 for no effect and ±100 for the full control effect; nearly all actives have a fitted effect of over 60% in size
Target sequence (P51450 whole entry, looked up, the tested form may be a part): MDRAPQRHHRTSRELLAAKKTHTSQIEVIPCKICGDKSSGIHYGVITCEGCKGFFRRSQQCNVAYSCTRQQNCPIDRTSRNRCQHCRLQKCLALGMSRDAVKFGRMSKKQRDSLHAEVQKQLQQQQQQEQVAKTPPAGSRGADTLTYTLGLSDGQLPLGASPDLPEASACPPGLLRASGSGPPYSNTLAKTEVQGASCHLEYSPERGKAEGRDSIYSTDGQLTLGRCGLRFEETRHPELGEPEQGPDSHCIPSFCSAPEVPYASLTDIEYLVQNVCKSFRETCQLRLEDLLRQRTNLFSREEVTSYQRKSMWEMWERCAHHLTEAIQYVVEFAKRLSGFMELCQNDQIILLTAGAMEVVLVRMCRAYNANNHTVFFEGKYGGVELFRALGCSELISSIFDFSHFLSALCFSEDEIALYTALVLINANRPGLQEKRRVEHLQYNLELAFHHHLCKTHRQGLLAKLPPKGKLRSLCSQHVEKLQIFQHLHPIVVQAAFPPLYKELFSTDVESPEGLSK
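A Gal4/UAS one-hybrid system in insect cells: metallothionein-promoter Gal4–ROR gamma fusion plus Photinus luciferase reporter. Copper sulfate 700 uM final, 20 hr ambient incubation, luminescent detection after 10 min with reagent.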
p53_reactivator: qHTS assay for re-activators of p53 using a Luc reporter | hit rate 0.063% among 320,000 | H1299 p53-A138V BP100-luciferase reporter, luminescence, 24 h | AID 504706, 2011 | Potency, µM (highest dose often 92.2 µM), for inactives: at the top dose activity change, positive = activation, actives largely listed as activators; also: potency is read from the fitted curve at half-maximal effect; % of control where 0% means no effect; nearly all actives have a fitted effect of over 45% in size
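p53-null H1299 cells stably carrying temperature-sensitive p53-A138V and a BP100-luciferase reporter were pinned with compounds (4-point, 1:5 series) and held 24 hrs at 37 deg C. Luminescence was read 10 min after detection reagent.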
* marks the source's active call; other numbers are inactive results; ? = inconclusive; nt = not tested or not shown; [ ] = another dose, or the depositor's remark. Unless noted, calls follow the shape of the dose curve; as a rule, active = well fitted curve in the direction sought with a large enough effect; inconclusive = small, poorly fitted or top-dose-only effect, or another doubt; inactive = no such curve, though single readings can be large; an effect the other way counts as inactive or inconclusive.

SMILES Six1-Eya2_blk VP16_counter CtBP-E1A_inh RORgamma_inh p53_reactivator
Cc1ccc(NC(=O)CCN2C(=O)c3ccccc3S2(=O)=O)cc1C 0 nt 2 nt -2%
COc1ccc(C(=O)CSc2nnc(CN3CCCCC3)n2-c2ccc(F)cc2)cc1 -1 -2% -7 1%[10_µM] 3%
C/C(=N\Nc1ccc([N+](=O)[O-])cc1[N+](=O)[O-])c1cc2c(ccc3ccccc32)oc1=O nt -4% nt -19% 3%
CC(=O)Nc1ccccc1NC(=O)C/C(C)=N/NC(=O)C1CCCCC1 -3 4% 1 -16% -3%
COc1ccc(/C=N/NC(N)=S)cc1OC(=O)c1cccc2ccccc12 0 5µM* -3 2.5µM* 4%
O=C(Nc1nc(-c2cccs2)c(-c2ccccc2)s1)c1ccco1 0 7.9µM* -3 ? 5%
CC(=O)Nc1ccc(Cl)c(C(N)=O)c1 4 0% 1 -6% -9%
Cc1cccc(Cn2c(O)c(N=NC(=S)Nc3ccccc3F)c3ccccc32)c1 -14 5µM* nt 3.2µM* -4%
CC(=O)ON(C(C)=O)S(=O)(=O)c1ccc(Cl)cc1 nt -7% nt -7% nt
Cc1noc(C)c1CSCC(=O)N1CCN(c2ccc(F)cc2)CC1 -1 ? 2 ? -3%
CC(C)NC(=S)NC(=O)/C=C/c1ccc(F)cc1 -1 7.1µM* 3 1.8µM* 18%
Cc1ccc(-c2nn(-c3cccc(F)c3)cc2CN(Cc2nccn2C)C(C)C)o1 -19 ? -10 5.6µM* 3%
CCc1ccc(OCC(=O)NC(=S)Nc2ccc(Br)c(C)n2)cc1 2 5% nt -26% 0%
Oc1ccc(/C=N/NC(=S)Nc2cccnc2)cc1O -23 ? -6 8.9µM* 16%
Cn1cccc1CC(=O)NNC(=S)Nc1ccc(Cl)cc1 1 ? -12 11µM* 6%
Cc1ccc(NC(=S)NC(=O)c2cncc(Br)c2)cc1Cl -3 nt -5 nt nt

High-throughput results deposited in PubChem BioAssay by National Center for Advancing Translational Sciences (NCATS).
